Among all 310,000 compounds or so, about 1,000 (0.32%) were called active. Not all results are given here. Entries with a potency or affinity are not part of this list. A number with no mark means an inactive call. The rule behind the calls is not given here.

The assay can be described thus: Inhibition of PhoP regulon, Salmonella typhi GFP reporter cells, confirmation, 4 h (AID 1850).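 Note: 0% = induced wells with vehicle and 100% = uninduced wells.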 The conditions noted are these: Salmonella Typhi PhoP-promoter GFP reporter, fluorescence, at 50 µM, active compounds read high.
A word on the inhibition: it is the change of the read-out against control, counted positive when it falls. For the molecule `Cn1c(=O)oc2cc(S(=O)(=O)NCc3ccccn3)ccc21`, the inhibition was 0.2%.

For `Cc1cc(C)cc(NC(=S)/N=C(\N)Nc2nc(C)c3ccccc3n2)c1`, the inhibition was -5.71%.

With `Cc1ccc(COC(=O)c2ccc3ccccc3n2)cc1`, the inhibition was -0.98%.

Take `O=C(Cc1ccc(F)cc1)c1ccc(O)cc1O`: the inhibition was -11.9%.

`COc1ccc(CC(=O)c2ccc(O)cc2O)cc1`: the inhibition is -0.72%.

As to `C=CCOCCN1C(=O)C2C(c3ccccc3)C=CC(c3ccccc3)C2C1=O` (stereo not given), the inhibition was 5.25%.

`CCc1nnc(NC(=O)[C@@H]2CCCN2S(=O)(=O)c2ccc3c(c2)OCCO3)s1`: the inhibition is -7.63%.

On to `CN1CCN(CCC(=O)N2c3ccccc3Sc3ccc(Cl)cc32)CC1`, for which the inhibition was -0.99%.

As to `OCCN1CCN(CCCN2c3ccccc3Sc3ccc(Cl)cc32)CC1`, the inhibition is 4.15%.

`CN1CCN(CCCN2c3ccccc3Sc3ccc(S(=O)(=O)N(C)C)cc32)CC1`: the inhibition is 0.8%.

For `CN1CCN(CCCN2c3ccccc3Sc3ccc(C(F)(F)F)cc32)CC1`, the inhibition was 5.34%.

With `CN1CCCCC1CCN1c2ccccc2Sc2ccc(S(C)=O)cc21` (stereo not given), the inhibition is 0.68%.

In the case of `CN1CCCC(CN2c3ccccc3Sc3ccccc32)C1` (stereo not given), the inhibition was -0.92%.

As to `O=C(Nc1cccc(-n2cccn2)c1)C1CCCN(Cc2cccc(F)c2F)C1` (stereo not given), the inhibition is -4.31%.

In the case of `N/C(=N\OC(=O)c1ccc(Br)cc1)c1ccncc1`, the inhibition was 5.21%.

For the molecule `COc1ccc(OC)c(S(=O)(=O)N2CCC(C(=O)NCc3ccc4c(c3)OCO4)CC2)c1`, the inhibition was -8.79%.

Take `Cc1ccc2cc(CCNC(=O)c3cccs3)c(=O)[nH]c2c1C`: the inhibition is 3.08%.

Consider `CCOc1ccc(S(=O)(=O)N2CCN(C(=O)c3ccc(-n4cncn4)c([N+](=O)[O-])c3)CC2)cc1`, for which the inhibition is -1.56%.

With `COc1ccc(N2CCN(C(c3cccs3)C(C)NS(C)(=O)=O)CC2)cc1` (stereo not given), the inhibition was -6.29%.

In the case of `Cc1nc(N)nc(Cl)c1Cc1ccc(Cl)cc1`, the inhibition is -7.07%.

`COc1ccc(Cc2c(C)nc(N)nc2Cl)cc1`: the inhibition is -7.38%.

As to `CCCCN(C)CCNC(=O)c1cc2cc3ccc(OC)cc3nc2o1`, the inhibition was 7.2%.

Consider `CCN(CC(=O)Nc1ccccc1C(F)(F)F)C(=O)CN1C(=O)NC2(CCCCC2)C1=O`, for which the inhibition was -5.21%.

On to `Nc1nc(SCC(=O)Nc2ccccc2Sc2ccccc2)n[nH]1`, for which the inhibition was -1.42%.

Take `COc1ccccc1NC(=O)CCn1cccc1`: the inhibition was -6.32%.

Regarding `C/C(=N\Nc1ccc2nncn2n1)c1ccco1`, the inhibition is 2.03%.

Consider `C/C(=N\Nc1ccc2nncn2n1)c1cccs1`, for which the inhibition was 4.31%.

With `O=C(Nc1csc(Cc2c(Cl)cccc2Cl)n1)NN1CCOCC1`, the inhibition is -0.65%.

In the case of `O=C(NCCCN1CCCC1)Nc1ccc(F)cc1`, the inhibition is 2.17%.

On to `CN1CCN(CCCNC(=O)Nc2ccc([N+](=O)[O-])cc2)CC1`, for which the inhibition is 1.78%.

With `COCC(=O)NNC(=O)Cc1ccc(Cl)cc1`, the inhibition was -2.72%.

On to `CC(C)Oc1ccc(Cc2cnc(=S)[nH]c2N)cc1`, for which the inhibition was 7.33%.

Consider `CC(C)COc1ccc(Cc2cnc(N)nc2N)cc1`, for which the inhibition is 15.8%.

With `CCSc1ccccc1C(=O)N=C1NC(=O)CC2C(=O)NCCN12` (stereo not given), the inhibition was 1.96%.

Consider `O=C(COc1ccc(C(=S)N2CCOCC2)cc1)Nc1ccccc1C(F)(F)F`, for which the inhibition is -0.77%.

As for `O=C(NCCCNC(=O)c1ccc(-c2cc(Cl)ccc2Cl)o1)c1cnccn1`, the inhibition is 9.68%.

For the molecule `COc1cccc(C(=O)NC2=NCCS2)c1OC`, the inhibition is 2.77%.

Turning to `CCOC(=O)Nc1c2ccccc2nc2ccccc12`, the inhibition is -6.02%.

As for `O=C(O)c1ccc(Nc2c3ccccc3nc3ccccc23)cc1`, the inhibition is 4.42%.

Turning to `CC(=O)C1=C(C)NC(=O)NC1c1ccccc1OCC(=O)NCCc1ccccc1` (stereo not given), the inhibition was 2.94%.

For the molecule `Cc1nc2ccc(Br)cn2c1C(=O)N/N=C\c1ccccc1[N+](=O)[O-]`, the inhibition is -1.1%.

Regarding `O=C(COc1ccc(Cl)cc1Cl)N1CCCCCC1`, the inhibition was 3.1%.

`O=C(Nc1ccc(Cl)c(Cl)c1)Nc1nccs1`: the inhibition was 0.93%.

Take `CC(=O)Nc1sc(N/N=C\c2cccc(Cl)c2)nc1-c1cccs1`: the inhibition is -2.74%.

With `Clc1cccc(Cl)c1/C=N\Nc1nccs1`, the inhibition was -7.79%.

Regarding `Fc1cccc(/C=N/Nc2ccccn2)c1`, the inhibition was -0.26%.

As for `FC(F)(F)c1ccc(N/N=C/c2cccnc2)nc1`, the inhibition was -6.21%.

As for `O=C(Nc1ccc(Cl)cc1)Nc1nccs1`, the inhibition is -2.29%.

For `Cc1csc(N/N=C\c2cccnc2)n1`, the inhibition was -7.97%.

Take `C(=N\c1nccs1)/c1cccnc1`: the inhibition is 10.7%.

With `Cc1[nH]nc2c1C(c1ccccc1F)NC2=O` (stereo not given), the inhibition is 8.34%.

`COc1cccc(NC(=O)N(CCN(C)C)C(C)c2cccnc2)c1` (stereo not given): the inhibition was 1.53%.

For the molecule `Cc1ccc(NC(=O)CCn2cnc3ccccc3c2=O)cc1Cl`, the inhibition was 5.48%.

For the molecule `CCOc1ccc(NS(=O)(=O)c2ccc(C(=O)NCC(c3ccc(OC)cc3)N3CCCC3)cc2)cc1` (stereo not given), the inhibition was 4.44%.

On to `Cc1cccnc1Sc1c([N+](=O)[O-])ncn1C`, for which the inhibition is -0.07%.

In the case of `O=C(Nc1cccnc1)C1CCC(CNS(=O)(=O)c2cccc3nsnc23)CC1` (stereo not given), the inhibition was 8.22%.

For `CC(=O)c1cc(F)ccc1OCC(=O)N1CCCc2ccccc21`, the inhibition was 5.07%.

For the molecule `CN1CCN(c2ccccc2NC(=O)c2ccc(N3CCCC3)c([N+](=O)[O-])c2)CC1`, the inhibition was 20.3%.

With `O=S(=O)(Cc1ccccc1Cl)NCCc1ccccc1`, the inhibition was 0.01%.

For the molecule `CCOC(=O)c1sc(NC(=O)c2ccccc2)cc1C`, the inhibition was 3.11%.

Take `Cc1nc(NC(=O)c2ccccc2)sc1C`: the inhibition is -2.8%.

On to `Cc1cc(NC(=O)c2ccccc2)cc(NC(=O)c2ccccc2)c1C`, for which the inhibition is 2.54%.

Turning to `Cc1sc(NC(=O)c2ccccc2)c(C(=O)c2ccccc2)c1C`, the inhibition is -8.66%.

In the case of `O=C(CSc1cc([N+](=O)[O-])cc(S(=O)(=O)Cc2ccccc2)c1)NC1CC1`, the inhibition was -3.36%.

`Cc1cccn2c(CNCC3OCCc4ccccc43)c(C(=O)N3CCCCC3)nc12` (stereo not given): the inhibition was 2.24%.
